A selection: hits, their analogues and other compounds. The true share with any hit is near 3.6%.
Pf apPOL inh: Pf-apPOL DNA polymerase inhibition; Recombinant Pf-apPOL, molecular beacon fluorescence, 1.5 h; inhibition, % at 10 µM; hit rate 0.25% among 210,000; AID 1794808
mHTT CaM bind: mHTT-calmodulin interaction abrogation; hit rate 3.6% among 190,000; P42858; AlphaScreen His-mHTT/GST-CaM binding, luminescence; inhibition, % at 15 µM; AID 1671202;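 further: 0% = both proteins with DMSO and 100% = one protein alone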
The depositor's hits bear a star; / = no result given. No stated cut-off is given here; in the data, active means inhibition above about 50%; inactive means the rest.

SMILES	Pf apPOL inh	mHTT CaM bind
COc1ccc(C(=O)N2CCc3c(c(-c4nc(-c5ccccc5F)no4)nn3C)C2)c(C)c1	-2.5	29.3
COc1ccccc1/C=C1\SC(=O)N(CN2CCCC2)C1=O	-3.0	70.0*
COc1cccc(OCc2cc(C3Nc4ccccc4C(=O)N3Cc3ccco3)ccc2OC)c1 (configuration not stated)	-8.4	28.0
COc1ccc2cc(C(=O)NC(C)=O)c(=Nc3ccc(C#N)cc3)oc2c1	64.9*	0.0
COc1cccc(CN2CCCCC2c2nc(C(C)C)no2)c1 (configuration not stated)	-6.8	-41.7
CCc1ccc(N2CC34C=CC(O3)C(C(=O)OC)C4C2=O)cc1 (configuration not stated)	-1.4	4.2
Nc1nc[nH]c(=O)c1[N+](=O)[O-]	-2.9	-6.4
CCC(=O)Nc1ccc(C(=O)Nc2ccc(Cl)cc2C(=O)O)cc1	-15.6	-2.0
COc1ccc(N2CCN(Cc3cnoc3-c3ccccc3)CC2)cc1	-9.8	57.2*
COc1ccccc1CNC(=O)c1nc(-c2ccc(C)cc2)n2c1CCCCC2	-1.2	61.1*
CCCC(=O)N1CCCC(c2ccnc(Nc3cccc(F)c3)n2)C1 (configuration not stated)	-0.9	62.0*
C[C@@H]1C(c2cccc(Cl)c2)=NN(c2ccccc2)[C@H]1C(=O)N1CCOC1=O	-6.2	-24.0
O=C(Nc1nc(-c2ccc(Br)cc2)cs1)c1ncn[nH]1	-6.2	99.5*
COc1ccc(NC(=O)C2CC(=O)N(c3ccc(C)c(Cl)c3)C2)cc1 (configuration not stated)	0.7	0.6
Cc1ccc(N2NC(=O)/C(=C\c3ccc(Br)cc3)C2=O)cc1C	28.2	4.0
Cc1cccc(NC(=O)c2cnccn2)c1	-0.3	37.2
COc1ccc(C2/C=C\CN(CC3CCCCC3)CC(=O)N2Cc2ccc(F)cc2)cc1 (configuration not stated)	-3.0	33.5
CC1CCc2cc(F)cc3c(O)c(C(=O)NCCN4CCOCC4)c(=O)n1c23 (configuration not stated)	-83.1	26.0
COc1ccc(-c2nnc(Nc3ccc(CC(N)=O)cc3)c3ccccc23)cc1	-17.7	26.0
CCCN1CCC(=O)N([C@H](COc2ccccc2)Cc2ccccc2)CC1	-7.5	6.8
COCCn1cc2c3c(cccc31)CN(C(=O)Cc1ccccc1C)CC2	-2.3	62.9*
C=C(C)COc1cc2occ(-c3ccc4c(c3)OCCO4)c(=O)c2cc1CC	0.4	-14.2
CCOc1ccc(C(=O)Nc2cc(-c3nc4ncccc4o3)ccc2C)cc1	4.6	1.0
CCOCCCNC(=O)CSc1nc2nc(C)c(Cc3ccccc3C)c(C)n2n1	-3.2	8.0
COC(CNC(=O)c1cnn2c(C)c(Cc3cc(C)ccc3C)c(C)nc12)OC	-9.6	61.0*
SMILES	Pf apPOL inh	mHTT CaM bind
O=C(NCc1cccc(F)c1)C1CCCN(c2cn[nH]c(=O)c2)C1 (configuration not stated)	-0.5	1.5
COc1cccc(NC(=O)CN(C)S(=O)(=O)c2ccc3[nH]c4c(c3c2)CCCC4)c1	-3.1	44.5
c1ccc(-c2noc(-c3cc(N4CCSCC4)nc4ccccc34)n2)cc1	-4.3	-58.8
O=C1CC[C@@H](O)CCN1CC[C@H](Sc1ccccc1)c1ccccc1	-4.3	13.6
O=C1NN(c2ccc(Cl)c(Cl)c2)C(=O)/C1=C/c1cc2c(cc1[N+](=O)[O-])OCO2	-3.4	75.0*
CC(NC(=O)CSc1nnc(-c2cccc(F)c2)n1-c1ccccc1)c1ccccc1 (configuration not stated)	1.7	20.5
CCc1cccc(C)c1-n1nnnc1C(C)(C)Nc1ccccc1	-2.8	-1.0
CC1(C)CC(=O)C2=C(C1)OC(N)=C(C#N)C2c1ccc(-c2ccccc2)cc1 (configuration not stated)	1.4	-8.3
O=C(c1ccccn1)N1CC(c2nc(-c3cccc(Cl)c3)no2)C1	-8.2	-7.1
CCCCS(=O)(=O)N1CCCC2(C1)Nc1cccnc1NC2=NCc1ccccc1 (configuration not stated)	0.2	14.7
CCOCC(=O)NCCc1ccsc1	-6.2	-18.6
Cc1c(Cl)cccc1NS(=O)(=O)c1cc2c(s1)CCN(C(=O)C1CCC1)C2	-2.7	50.6*
COc1ccccc1C=C1Oc2cc(OCC(=O)O)ccc2C1=O	2.5	13.1
Cc1cccc(C2=NN(c3ccc(Br)cc3)[C@@H](C(=O)N3CCOC3=O)[C@@H]2c2ccc(F)cc2)c1	-7.3	76.2*
COc1cccc(C=C2Oc3c(ccc(O)c3CN3CCCC(C)C3)C2=O)c1 (configuration not stated)	-33.6	26.6
O=C(CCC1CCCN(C(=O)Nc2cccc(F)c2)C1)N1CCN(c2ccccc2)CC1 (configuration not stated)	-4.4	50.3*
Cc1nnc(C)c2c(C)n(-c3ccc4ncccc4c3)c(C)c12	-10.5	25.4
COc1ccc(N(C(C)C(=O)Nc2ccc(C(C)C)cc2)S(C)(=O)=O)cc1 (configuration not stated)	-28.8	4.1
CCN(CC)c1ccc(-c2noc(CN3CCc4ccccc4C3)n2)cn1	-9.2	-5.3
Cc1cc2c(cc(C(=O)NCc3ccccn3)n2CC(C)C)s1	-12.9	69.5*
COc1ccc(C2Oc3c(OC)cccc3C3CC(c4ccc(C)o4)=NN32)cc1OC (configuration not stated)	-21.9	51.0*

From PubChem
